Reference: PubChem BioAssay (NCI)
Compounds without any hit were thinned out: in the full panel of roughly 79,000, 15% have a hit. Unmarked numbers belong to inactive results. Activity calls are given as the source filed them. Cut-off read from the data, not from the text of the source: active = growth inhibition above about 70%; inactive = the rest.

Columns and labels:
[1] = NCI Yeast Anticancer Drug Screen. Data for the rad50 strain (AID 155);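 note: 0% = growth of vehicle-only cultures of the same strain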; details: S. cerevisiae rad50 strain growth inhibition; at 50.0 µM; stronger effect = higher value
Summary of the method: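 Yeast carrying a defined DNA repair defect were exposed to test compounds, and growth was compared with vehicle-treated controls to give percent inhibition.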

[2] = NCI Yeast Anticancer Drug Screen. Data for the mec2-1 strain (AID 157); details: S. cerevisiae mec2-1 strain, at 50.0 µM, stronger effect = higher value
Summary of the method: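 Test agents were screened against the mec2-1 yeast strain, with defined DNA repair or cell cycle alteration. Growth was scored as inhibition against vehicle-only controls.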

[3] = NCI Yeast Anticancer Drug Screen. Data for the sgs1 mgt1 strain (AID 161);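 note: 0% = growth of cultures given vehicle only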; details: S. cerevisiae sgs1 mgt1 strain, at 50.0 µM, stronger effect = higher value
Summary of the method: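 Genetically altered yeast, compound exposure, growth inhibition relative to vehicle.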

[4] = NCI Yeast Anticancer Drug Screen. Data for the cln2 rad14 strain (AID 165);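 note: 0% = growth equal to vehicle treated cultures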; details: S. cerevisiae cln2 rad14 strain, at 50.0 µM, stronger effect = higher value
Summary of the method: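 Growth of compound-exposed yeast (cln2 rad14 genotype) measured and expressed as inhibition relative to vehicle.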

[5] = NCI Yeast Anticancer Drug Screen. Data for the bub3 strain (AID 167); details: S. cerevisiae bub3 mutant strain, at 50.0 µM, stronger effect = higher value
Summary of the method: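 Compounds were applied to a genetically altered yeast strain carrying a cell-cycle control defect. Growth inhibition was scored against vehicle-treated controls.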

[6] = NCI Yeast Anticancer Drug Screen. Data for the mlh1 rad18 strain (AID 175); details: S. cerevisiae mlh1 rad18 strain growth inhibition; at 50.0 µM; stronger effect = higher value
Summary of the method: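 In this whole-cell yeast screen, a strain with altered DNA damage repair is challenged with compound, and its growth is measured against matched vehicle-treated controls.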

Compound	growth inhibition [1]	growth inhibition [2]	growth inhibition [3]	growth inhibition [4]	growth inhibition [5]	growth inhibition [6]
N=c1nc(N)ss1	15.8%	5.85%	16.4%	-31.6%	21.7%	44%
COC(=O)C1(C)CCCC2(C)c3cc(OC)ccc3C(=O)C(Cl)C12 (configuration not stated)	7.8%	0.15%	6.45%	-13.8%	26.4%	5.7%
OCCc1nccnn1	-2.65%	5.8%	1.9%	-1.35%	4.65%	-3.6%
O=[N+]([O-])c1ccc(N/N=C/c2ccccc2O)c([N+](=O)[O-])c1	5.05%	20.5%	4.8%	-6.8%	1.05%	4.2%
CCC(=O)[CH-]C(=O)CC.CCC(=O)[CH-]C(=O)CC.[Cu+2]	10.9%	-1.9%	10.2%	-39.4%	-17.6%	0%
Cc1cc2c(=O)c3ccccc3oc2c(C#N)c1C	19.6%	8.25%	9.2%	-15.4%	18.3%	16.9%
ClC(=Nc1ccccc1)c1cc(N2CCOCC2)ccn1	24.1%	11.1%	13.3%	8.35%	19.1%	14%
O=[N+]([O-])c1cccc([I+]c2cccc([N+](=O)[O-])c2)c1	98.5% (active)	95.8% (active)	97.7% (active)	96.5% (active)	97.2% (active)	98.2% (active)
CSc1nc(=O)[nH]c2c1[nH]c(=O)n2-c1ccccc1	1.2%	5.85%	-6.35%	-15.7%	8.3%	-9.05%
CCCCCCCCC(Nc1ccccc1)C(O)CCCCCCCC(=O)O (configuration not stated) (tested in a mixture with another compound)	-0.1%	1.8%	7.5%	-6.1%	-7.35%	16.2%
CN1COc2c(ccc3c4c(ccc23)CN(C)CO4)C1	3.15%	17.9%	16.6%	-47%	1.75%	35.4%
COC(=O)N1CC2CC=CC(C2)c2ccccc21 (configuration not stated)	-13.9%	-37.5%	-1.35%	5.15%	16.1%	-9.4%
O=C1NC(c2ccc(Cl)cc2)(c2ccc(Cl)cc2)C(=O)N1Cl	-4.8%	-1.6%	8.05%	16.9%	11.6%	-16.4%
Cc1ccc(S(=O)(=O)N2CCCC2C(=O)O[C@H]2CC[C@H]3CC=C[C@H]32)cc1 (some centres not stated)	-15.6%	-44.7%	-8.2%	-8.45%	-5.25%	-21.6%
COc1ccc(CCNC(=O)CC(C)=O)cc1	-49.2%	-40.5%	-42.3%	11.4%	-38%	-41.8%
Cc1cc(N(C)C)c([N+](=O)[O-])cc1C=O	5.9%	13.8%	-13.3%	-22.4%	-24.9%	-5.8%
COC(=O)c1cc(-c2ccc(OC)cc2)[nH]c(=O)c1C#N	20.2%	21.1%	31.2%	20.4%	26.1%	27.9%
CC(=O)C1=CCC2c3[nH]c4ccccc4c3CCN2C1 (configuration not stated)	17.6%	4.1%	20.3%	25.7%	1.5%	18.9%
COc1cc(/C=C2/C(=O)N=C(NC(C)=O)N2C)ccc1OC(C)=O	-35.9%	-2.55%	-14.7%	6.35%	5.55%	-37.1%
Cc1cc(C)n(-c2nc(-n3nc(C)cc3C)nc(-n3nc(C)cc3C)n2)n1	-34.2%	-32.2%	-1.7%	-20.6%	-21.1%	-41.5%
c1ccc(COc2ccc(CC3SCCCS3)cc2)cc1	-30.5%	-35.8%	-10.4%	24.9%	16.6%	-7.5%

Compound	growth inhibition [1]	growth inhibition [2]	growth inhibition [3]	growth inhibition [4]	growth inhibition [5]	growth inhibition [6]
O=c1c2[nH]cnc2ncn1Cc1ccccc1	0.95%	1.35%	0.3%	-32.5%	-20.6%	-6.25%
CC(C)=NNC(=O)c1ccccc1O	33.9%	-7.7%	3.5%	2.3%	1.65%	-10.2%
CC1c2c(ccc3ccccc23)CCC1CC1CCCc2ccc3ccccc3c21 (configuration not stated)	45.6%	-6.15%	4.7%	2.2%	-1%	17.7%
CCN(CC)C(=O)C1CCNCC1	-12.3%	-14.4%	-2%	-27.2%	9.85%	-7.75%
CC1=C(O)c2ccccc2C(=O)C1=O	25.4%	16.8%	40.3%	36.2%	12.8%	23.8%
N#Cc1cccc2c(S(=O)(=O)O)cccc12	-12.9%	4.5%	11.6%	-17.3%	-2.85%	-10.8%
O=C1NC(N2CCCC(CO)C2)=N/C1=C\c1cccs1 (configuration not stated)	8.1%	-6.8%	-3.4%	3.25%	-14.4%	-39.7%
CC(=O)Oc1ccc(-c2ccccc2)cc1C(=O)O	5.9%	1.55%	29.4%	-15.7%	41.3%	11.6%
CN1CCN(P(=O)(c2ccccc2)N2CCN(C)CC2)CC1	32.3%	7.85%	29.6%	20.1%	-1.1%	30.7%
Cc1cc(N)cc(C)n1	22.9%	28.6%	-14.8%	0.7%	11.7%	11.7%
CC(=O)N(C)N=NCCCl	26.2%	7.2%	10.2%	-29.1%	12%	3.85%
N#Cc1c2c(c(=S)n(-c3ccc(Cl)cc3)c1N)CCCC2	-4.4%	-3.35%	-5.8%	1.75%	6.85%	-7.2%
COC(=O)C(C)(NC(=O)C(CC(=O)OC(C)(C)C)NC(=O)OC(C)(C)C)c1ccccc1 (configuration not stated)	41.5%	16%	46.5%	35.8%	36.7%	36%
NC(=O)CN(CC(N)=O)CC(N)=O	-0.7%	-11.7%	1.75%	-2.85%	-3.65%	-7.9%
Cc1cc(OCCN(C)C)cc(C)c1Cl	-2%	-0.75%	25.1%	37.6%	-16.9%	8.8%
Cc1ccc(NC(=O)CC/C(CC(=O)C(C)(C)C)=N/NC(=O)C(N)=O)cc1C	-2.75%	-9.95%	10.5%	10.6%	8.55%	5.1%
CCCCc1c2c(nc3c1CCC/C3=C\c1ccccc1)C(=O)CCC2	15.8%	9.1%	3.2%	12.2%	30.6%	18.1%
Nc1nc(=O)n(CCCOc2ccc([N+](=O)[O-])c(Cl)c2)cc1-c1ccc(Cl)c(Cl)c1	-1.2%	-8.2%	-5.4%	-21.4%	-3.15%	6.2%
CC(=O)Oc1cc2c3ccccc3ccc2c2ccccc12	13%	-9.5%	10.1%	-2.9%	8.85%	0.05%
N#Cc1cc([N+](=O)[O-])ccc1NC(=O)C(=O)Nn1c(=S)[nH]c2ccccc2c1=O	-2.25%	-2.6%	-34.5%	14.6%	10.3%	5.9%
Cc1cc(=O)[nH]c2nc(N)ccc12	-9.5%	-8.25%	11.7%	-24.9%	7.8%	-18.9%
